Shown are actives, neighbours in structure and some others; about 3.6% of the full set was active somewhere.
PI5P4K alpha inh = qHTS for Inhibitors of phosphatidylinositol 5-phosphate 4-kinase (PI5P4K). actives 1.2% (n = 330,000). max response, %. PI5P4Kalpha enzyme, ADP-Glo luminescence, 60 min; stronger effect = lower value. Phosphatidylinositol 5-phosphate 4-kinase type-2 alpha (Homo sapiens), P48426; active = max response of -50% or lower; inconclusive = between -30% and -50%; inactive = -30% or higher; also: value at the top dose of about 77 µM; % is scaled to controls: 0 for no effect and ±100 for the full control effect
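Controls without substrate or without enzyme flank wells where PI5P4Kalpha converts substrate using 5 microM ATP (final). Incubation lasts 60 minutes at room temperature; ADP formed is read by ADP-Glo luminescence.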
KAT2A inh = qHTS Assay for Inhibitors of GCN5L2 | GCN5L2 HAT assay, ThioGlo1 CoA-SH fluorescence | Potency, µM (doses to about 58.9 µM), without a hit: at the top dose activity change, negative = inhibition, hits mostly inhibitors | actives 0.21% (n = 390,000) | AID 504327, 2011; also: potency is read from the fitted curve at half-maximal effect; % is scaled to controls: 0 for no effect and ±100 for the full control effect
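Enzyme at 20nM final was mixed with library compounds for 15 min at room temperature. Peptide H3(1-25) at 75uM, acetyl-CoA at 70uM and ThioGlo1 at 50uM were then added. Plates were read immediately and after 20 min (Ex340nm/Em540nm).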
VDR inhibitor = Inhibitors of the vitamin D receptor (VDR): qHTS | Vitamin D3 receptor (Homo sapiens), P11473 | VDR-SRC2-3 peptide fluorescence polarization, 2 h | AID 504847, 2011 | Potency, µM, for inactives: max response, negative = inhibition, most hits filed as inhibitors | actives 0.93% (n = 400,000); also: potency is read from the fitted curve at half-maximal effect; % is scaled to controls: 0 for no effect and ±100 for the full control effect
Target sequence (P11473 whole entry, looked up): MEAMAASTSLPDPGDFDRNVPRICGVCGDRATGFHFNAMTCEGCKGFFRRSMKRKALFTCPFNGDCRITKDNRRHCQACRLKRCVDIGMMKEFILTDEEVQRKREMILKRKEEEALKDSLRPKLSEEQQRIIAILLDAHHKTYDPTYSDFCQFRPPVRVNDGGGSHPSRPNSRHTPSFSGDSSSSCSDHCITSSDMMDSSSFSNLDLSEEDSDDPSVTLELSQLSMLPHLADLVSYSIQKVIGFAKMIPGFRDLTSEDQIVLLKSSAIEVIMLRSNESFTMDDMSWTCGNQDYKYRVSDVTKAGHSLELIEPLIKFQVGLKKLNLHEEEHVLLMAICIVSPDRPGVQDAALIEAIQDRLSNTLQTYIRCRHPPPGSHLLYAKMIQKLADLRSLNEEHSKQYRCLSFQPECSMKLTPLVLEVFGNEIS
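Two reagent solutions held at 4 deg C in the dark were dispensed, compounds pinned at 23 nl, and the mixture incubated 2 h at room temperature. Read-out: fluorescence polarization of VDR–SRC2-3 peptide binding.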
PLK1 PBD block = qHTS for Inhibitors of PLK1-PDB (polo-like kinase 1 - polo-box domain): Primary Screen; Plk1 PBD binding of FITC phosphopeptide, fluorescence polarization; Serine/threonine-protein kinase PLK1 (Homo sapiens), P53350; AID 720504, 2013; Potency, µM, for inactives: max response, negative = inhibition, actives largely listed as inhibitors; actives 2.8% (n = 360,000); also: potency is read from the fitted curve at half-maximal effect; series mostly up to about 57 µM; % is scaled to controls: 0 for no effect and ±100 for the full control effect; nearly all actives have a fitted effect of over 65% in size
Rango release inh = qHTS Assay for Inhibitors of RanGTP induced Rango (Ran-regulated importin-beta cargo) - Importin beta complex dissociation; Potency, µM (series often up to 46.1 µM), for inactives: top-dose activity change, negative = inhibition; AID 540253, 2011; Snurportin-1 (Homo sapiens) + GTP-binding nuclear protein Ran (Homo sapiens) + Importin …; actives 0.071% (n = 340,000); Biochemical FRET Rango-importin beta, RanGTP-induced dissociation; calls by dose curve; also: potency is read from the fitted curve at half-maximal effect; % of control where 0% means no effect; nearly all actives have a fitted effect of over 45% in size
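FRET read at 45 min, room temperature: inhibitors block the CFP/YFP signal rise when RanGTP (0.6 uM Ran, 2 mM GTP, 0.2 uM RCC1) frees Rango (0.1 uM) from importin beta (0.25 uM). Pre-read after 5 min compound exposure flags interference.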
Rango-impB inh = qHTS Assay for Inhibitors of Rango (Ran-regulated importin-beta cargo) - Importin beta complex formation | Importin subunit beta-1 (Homo sapiens), Q14974 | actives 0.031% (n = 340,000) | Potency, µM (series often up to 92.2 µM), without a hit: top-dose inhibition of complex formation | Rango CFP/YFP FRET sensor + importin beta, 45 min | AID 540263, 2011; calls by dose curve;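 also: potency is read from the fitted curve at half-maximal effect; 0% = DMSO wells and 100% = buffer wells lacking importin beta; nearly all actives have a fitted effect of over 15% in size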
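FRET biosensor (snurportin 1 IBB flanked by EYFP and cerulean), 50 nM, with compound 5 min, then 0.125 microM importin beta in PBS, 1 mM DTT, 0.02% Tween-20, 0.1% BSA. CFP/YFP ratio read after 45 min at room temperature; pre-read flags interference.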
* marks the source's active call; other numbers are inactive results; ? = inconclusive; · = not tested or not shown. Unless noted, calls follow the shape of the dose curve; as a rule, active = well fitted curve in the direction sought with a large enough effect; inconclusive = small, poorly fitted or top-dose-only effect, or another doubt; inactive = no such curve, though single readings can be large; an effect the other way counts as inactive or inconclusive.

SMILES	PI5P4K alpha inh	KAT2A inh	VDR inhibitor	PLK1 PBD block	Rango release inh	Rango-impB inh
CC(Oc1ccc(Cl)cc1Cl)C(=O)NCCCn1ccnc1 (stereo not drawn)	-5	0%	-12%	24µM*	-6%	-2%
COc1ccc(/C=C/C(=O)Nc2cccc(S(=O)(=O)NC3=NCCCCC3)c2)c(OC)c1	-1	-13%	-8%	6%	-1%	-1%
Cc1cc(C)c(NC(=O)COCc2cc(-c3cccs3)on2)c(C)c1	·	1%	5%	·	·	·
O=S(=O)(CCSc1nc2ccccc2o1)c1nc2ccccc2s1	·	-14%	-25%	?	0%	-2%
NC(=O)c1ccc(NC(=O)C2CC2)cc1	1	-4%	-16%	-17%	-11%	3%
Cc1cccc(-c2nc(SCC(=O)NCC3CCCO3)c3c(=O)n(C)c(=O)n(C)c3n2)c1 (stereo not drawn)	·	-5%	1%	·	·	·
Cc1cc(C)c2nc(N3C(=O)C(O)=C(C(=O)c4ccco4)C3c3cccc(O)c3)sc2c1 (stereo not drawn)	-60*	?	79µM*	27µM*	4.1µM*	?
COc1cc(NS(=O)(=O)c2ccc(-c3cc(C)no3)cc2)cc(OC)c1	·	-13%	0%	·	·	·
O=C(O)COc1ccc(Br)cc1/C=C1/SC(=O)N(CC(=O)N2CCCC2)C1=O	2	-11%	?	-28%	2%	-5%
O=c1/c(=C\c2cc([N+](=O)[O-])cc([N+](=O)[O-])c2O)sc2nc3ccccc3n12	-95*	?	40µM*	?	-12%	12%
COc1ccc(C(C)=O)cc1CSc1nc2cc(C(=O)O)ccc2c(=O)n1Cc1ccccc1	-60*	-7%	-6%	?	-4%	1%
O=C(c1cc(COc2ccc(F)cc2Cl)on1)N1CCCCCC1	4	-4%	-10%	4%	?	?
C/C(=N\Nc1ccc([N+](=O)[O-])cc1[N+](=O)[O-])c1cccnc1	-2	-11%	-13%	-5%	0%	-2%
CC(=O)N1c2ccc(S(=O)(=O)NCC3CCC(C(=O)Nc4cccc(C)c4C)CC3)cc2CC1C (stereo not drawn)	·	-2%	17%	·	·	·
CCn1c(COc2cccc(C)c2)nnc1SCC(=O)NC1CCCC1	1	-2%	?	30µM*	4%	-5%
CC(=O)Oc1ccc(/C=C2/SC(=S)N(Cc3ccccc3)C2=O)cc1	2	-20%	-13%	-4%	-18%	8%
CC1CC(NC(=O)Cc2ccc(Br)cc2)CC(C)(C)C1 (stereo not drawn)	3	-9%	?	6µM*	6%	1%
Cc1ccc2c(Br)cc(Br)c(O)c2n1	·	0%	-3%	·	·	·
Cc1ccc(NC(=O)N/C=C/c2ccc(Cl)cc2)cc1	-17	-9%	-5%	27µM*	-10%	0%
Cc1cc(C)nc(NS(=O)(=O)c2ccc(NC(=O)c3cc(-c4ccccc4)nc4ccccc34)cc2)n1	-13	-18%	15%	-25%	-15%	-1%
O=C(Nc1nnc(Cc2ccc([N+](=O)[O-])cc2)s1)c1ccc2c(c1)OCO2	0	-8%	15%	1%	-8%	3%
CCN(CC)S(=O)(=O)c1ccc(Cl)c(NC(=S)NC(=O)C2CCCC2)c1	-3	-11%	-5%	-10%	-16%	2%
O=c1c2ccccc2c(-c2ccccc2)nn1Cc1c(Cl)cccc1Cl	·	-18%	9%	-1%	15%	1%
Cc1nn(-c2ccccc2)c(NC(=O)NS(=O)(=O)c2ccc(Cl)cc2)c1C#N	·	-8%	5%	·	·	·
CCCCCCCc1cc2c(cn1)=C(OC)C(C)(OC(C)=O)C(=O)C=2Cl (stereo not drawn)	·	·	1%	·	·	·
SMILES	PI5P4K alpha inh	KAT2A inh	VDR inhibitor	PLK1 PBD block	Rango release inh	Rango-impB inh
CC1Sc2ccc(S(=O)(=O)CCC(=O)Nc3ccccc3Cl)cc2NC1=O (stereo not drawn)	-5	0%	-19%	27µM*	2%	3%
COc1cc(OC)c(NC(=O)N2CCc3c(sc4c3CCCC4)C2c2ccccc2)cc1Cl (stereo not drawn)	·	-2%	-1%	·	·	·
CCOc1ccccc1N(CC(=O)NCCSc1ccccc1)S(=O)(=O)c1ccccc1	·	-4%	-14%	·	·	·
O=C(/C=C/c1ccc(Br)cc1)c1ccc(NC(=O)c2ccco2)cc1	-19	-3%	2%	-6%	-10%	0%
CCCCC[C@H](O)/C=C/C=C\C=C\C=C\[C@@H](O)[C@@H](O)CCCC(=O)O	·	9%	0%	·	·	·
NC(=O)N/N=C/c1coc2ccc(O)cc2c1=O	-22	-14%	-12%	-7%	10%	-2%
CCN(CC)c1ccc(NC(=O)c2cnn(-c3ccccc3)c2-n2cccc2)c(C)c1	·	1%	8%	·	·	·
CC(C)n1c(SCCCc2ccccc2)nc2c1c(=O)[nH]c(=O)n2C	-5	2%	?	9.5µM*	0%	2%
O=C(CCCOc1ccc(Cl)cc1Cl)NCCCn1ccnc1	-2	-1%	15%	-8%	0%	0%
COc1ccc(N2C(=O)CC(Sc3nc4ccccc4s3)C2=O)cc1 (stereo not drawn)	-18	-9%	6%	-15%	9%	-1%
c1ccc(C2=Nn3c(nnc3-c3ccco3)SC2)cc1	-7	-9%	-2%	30µM*	-6%	-5%
O=c1c2ccccc2[nH]c(=S)n1Cc1ccccc1	2	-6%	13%	-6%	-4%	-2%
Cc1ccc(Sc2c(C)nn(-c3ccccc3)c2OC(=O)C(C)(C)C)cc1	·	-1%	?	·	·	·
Cc1cc(=O)[nH]c(=O)n1Cc1ccccc1	-84*	-3%	-12%	-4%	5%	6%
COc1ccc(C2NN=C(c3ccc(C)cc3)S2)cc1OC (stereo not drawn)	-5	-14%	-8%	24µM*	-17%	0%
COCCSc1nc2c(c(=O)[nH]c(=O)n2C)n1CCCc1ccccc1	-22	-24%	?	21µM*	-10%	-3%
Fc1cccc(Cc2c(-c3ccco3)nc3c(Cl)cc(C(F)(F)F)cn23)c1	?	·	·	12µM*	·	·
Cc1ccc(/C=C2\SC(=S)N(CCCC(=O)Nc3ccccc3C(=O)O)C2=O)cc1	-21	-2%	?	19µM*	1%	5%
CCc1ccc2c(c1)C(c1ccc([N+](=O)[O-])cc1)=NNC(c1ccc(F)cc1)=N2	·	-3%	-14%	-2%	12µM*	?
C=CCn1c(SCc2nc3sc(C(=O)O)c(C)c3c(=O)[nH]2)nnc1-c1ccc(C(C)(C)C)cc1	-51*	-1%	-10%	-23%	-15%	?
CC1(C)CC(N2CCCC2)=CC(=[N+]2CCCCCC2)C1	-11	-27%	-19%	30µM*	-20%	4%
